Source: PubChem
The list is not random: actives were taken first. Their share in the collection is about 21%.
AMA1 RON2 block: AMA1-RON2 (P. falciparum) interaction inhibition | 360,000 compounds, 0.2% hits | AlphaScreen AMA1-biotinylated RON2 peptide binding | Potency, µM (top dose mostly 58.2 µM), for the others: top-dose activity change, negative = inhibition, actives largely listed as inhibitors;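 note: potency is the fitted concentration of half-maximal effect; 0% = vehicle wells and -100% = peptide control; nearly all actives have a fitted effect of over 45% in size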
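AMA1 (3D7) with his tag at 25 nM final met compounds first, then biotinylated RON2 peptide at 25 nM; detection used donor plus acceptor beads, 10 µg/mL apiece, read by AlphaScreen after 30 min at room temperature.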
Pf growth 96h: P. falciparum growth inhibition at 96 hour, primary screen for plastid delayed-death inhibitors | P. falciparum luciferase reporter growth, 96 h | Potency, µM (series often up to 28.7 µM), for the others: top-dose activity change, negative = inhibition, hits mostly inhibitors | 320,000 compounds, 6.9% hits; note: potency is the fitted concentration of half-maximal effect; % is set by controls: 0 for no effect and ±100 for the full control effect
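Cell-based qHTS: luciferase-tagged P. falciparum in erythrocytes (2% hematocrit, 0.05% parasitemia final) incubated with compounds for 96 hours, 37 C, 5% CO2; luciferase detection reagent then added and luminescence measured.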
Cycloheximide cs: counter-screen for Shiga toxin inhibitors: cycloheximide protein synthesis inhibition. AID 2314. max response, %. cell reporter, cycloheximide protein synthesis inhibition counterscreen. 300,000 compounds, 12% hits; in the data active = max response mostly above about 13%, no sharp cut-off; inactive = mostly below about 14%; note: read at 38.3 µM for the half of the compounds with a filed dose; 0% is about no effect
Pf growth 48h: P. falciparum growth inhibition at 48 hours (one generation); P. falciparum luciferase growth in erythrocytes, 48 h; Potency, µM (highest dose often 28.7 µM), for the others: top-dose activity change, negative = inhibition, usual class: inhibitors; 310,000 compounds, 5.9% hits; AID 504832; note: potency is the fitted concentration of half-maximal effect; % is set by controls: 0 for no effect and ±100 for the full control effect
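Firefly luciferase activity from engineered P. falciparum reports growth; inhibitors lower the luminescent signal. Cultures contained 2% hematocrit erythrocytes at 0.1% final parasitemia.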
Shiga toxin inh: Shiga toxin inhibition; Vero cells, Shiga toxin protein synthesis inhibition reporter; inhibition, % at 38.7 µM; 290,000 compounds, 9.2% hits; in the data active = inhibition mostly above about 28%, no sharp cut-off; inactive = mostly below about 43%; note: 0% is about no effect
HCV inh: HCV inhibition; Potency, µM (top dose mostly 41.8 µM), without a hit: top-dose activity change, negative = inhibition, actives largely listed as inhibitors; Huh7.5.1 HCVcc-Cre infection, luciferase reporter, 44 h; AID 651820; 340,000 compounds, 3.4% hits; note: potency is the fitted concentration of half-maximal effect; % is set by controls: 0 for no effect and ±100 for the full control effect
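Luciferase read-out (15 sec integration) after a 15 min room-temperature substrate step quantifies HCVcc-Cre infection. Cells, 1,000 per well, had compound added 4 h post-plating, then virus at ~0.5 moi, and were cultured 44 h.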
HCV confirm: HCV inhibition, cherry-pick confirmation; 640 compounds, 78% hits; Potency, µM (series often up to 41.8 µM), for the others: at the highest dose activity, negative = inhibition, most hits filed as inhibitors; AID 720575; HCVcc-Cre infectious virus cell assay, luciferase, inhibition; shares compounds with HCV inh; note: potency is the fitted concentration of half-maximal effect; nearly all actives have a fitted effect of over 80% in size
HCV host tox: counter-screen for HCV inhibitors: host cell cytotoxicity; shares compounds with HCV inh; HCV host cell line cytotoxicity counterscreen; Potency, µM (highest dose often 41.8 µM), without a hit: at the highest dose activity change, negative = cytotoxicity, hits mostly inhibitors; 640 compounds, 22% hits; AID 720576;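 note: potency is the fitted concentration of half-maximal effect; 44 h compound exposure; % is set by controls: 0 for no effect and ±100 for the full control effect; nearly all actives have a fitted effect of over 55% in size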
The depositor's hits bear a star; ? = inconclusive; · = not tested or not shown; [ ] = another dose, or the depositor's remark. Unless noted, calls come from the whole dose curve; as a rule, active = well fitted curve in the direction sought with a large enough effect; inconclusive = small, poorly fitted or top-dose-only effect, or another doubt; inactive = no such curve, though single readings can be large; an effect the other way counts as inactive or inconclusive.

SMILES	AMA1 RON2 block	Pf growth 96h	Cycloheximide cs	Pf growth 48h	Shiga toxin inh	HCV inh	HCV confirm	HCV host tox
CCOc1ccc(S(=O)(=O)N2CCCC(C(=O)NCc3ccncc3)C2)cc1 (stereo not drawn)	-10%	3%	-2	0%	-11	?	·	·
CCc1nc2ccc(C(=O)N(C)Cc3ccccc3)cn2c1N(CC)CCN(C)C	4%	·	·	·	·	·	·	·
O=C(c1cccc(S(=O)(=O)N2CCOCC2)c1)N(Cc1nnc(-c2ccccc2Cl)o1)C1CC1	2%	?	·	?	·	2%	·	·
COc1ccc(C(=S)N2CCC(C(N)=O)CC2)cc1Br	0%	12%	0	45%	-7	5%	·	·
COc1ccc(NC(=S)N2CCCC(c3nc4ccc(C)cc4[nH]3)C2)cc1 (stereo not drawn)	14%	?	9	-3%	18	5µM*	0.035µM*	10%
Cc1cc(N2CCN(Cc3nc(-c4ccc(Cl)cc4)oc3C)CC2)cc(C)n1	-10%	?	-2	?	-25	2.2µM*	10µM*	?
CC(=NNC(=S)N1CCN(C2CCCCCC2)CC1)c1ccccn1	14µM*	·	·	·	·	0.89µM*	0.11µM*	?
CSc1ccc(CN2CCN(Cc3ccc([N+](=O)[O-])cc3)CC2)cc1	?	?	1	?	-10	?	4µM*	7µM*
Cc1cc(C)c(C(=O)OCCNC(=O)c2cccnc2)cc1C	-18%	8%	-2	-18%	-13	8.9µM*	?	-24%
CN(C)S(=O)(=O)c1ccc(/C(O)=C2/C(=O)C(=O)N(CCCN3CCOCC3)C2c2ccncc2)cc1 (stereo not drawn)	-19%	·	·	·	·	10%	·	·
O=C(NC(Nc1nc2ccc([N+](=O)[O-])cc2s1)(C(F)(F)F)C(F)(F)F)c1cccnc1	4%	?	7	7.4µM*	-7	4.5µM*	2.5µM*	7µM*
CC(=O)OCC(=O)c1c[nH]c2ccccc12	-5%	0%	13	18%	19	8%	·	·
Cc1c(C(=O)N2CCC(C)(C(=O)NS(=O)(=O)C3CC3)C2)oc2ccccc12 (stereo not drawn)	3%	·	·	·	·	·	·	·
CCN(C[C@H]1N[C@@](Cc2ccccc2)(C(=O)OC)[C@H]2C(=O)N(Cc3ccccc3)C(=O)[C@@H]12)S(=O)(=O)c1ccc(C(F)(F)F)cc1	-2%	·	·	·	·	7.1µM*	?	51%
COC(=O)c1c(NC(=O)Cc2cccs2)sc2c1CCCC2	-10%	?	30*	-6%	22	5µM*	13µM*	?
N#Cc1c2ccc(O)cc2n2ccccc12	37%	-14%	27*	-17%	27	7.1µM*	22µM*	15%
COCCNC(=O)C1(C)CCCN(C(=O)c2ccc(F)c(Cl)c2)C1 (stereo not drawn)	5%	·	·	·	·	·	·	·
COC(=O)c1ccccc1NC(=S)N(Cc1ccc2c(c1)OCO2)Cc1cc2cc(C)ccc2[nH]c1=O	-7%	5%	-1	?	-4	?	·	·
Cc1nn(C)c(C)c1NC(=O)CCSc1nc(-c2ccco2)cc(C(F)(F)F)n1	0%	·	-1	-27%	-11	4µM*	?	-22%
O=C(c1ccc(Oc2cc(Cl)cc(Cl)c2)o1)N1CCCCC1	-2%	26%	17	18%	3	-18%	·	·
CCCn1c(=N)n(CC(=O)C(C)(C)C)c2ccccc21	-15%	?	-5	?	-30	?	·	·
Oc1ccc(C[C@H]2CNC(=S)N2CC2CCCN2C[C@H](Cc2ccc(O)cc2)N2C[C@H](Cc3ccccc3)N(CC3CCCCC3)C2=S)cc1 (stereo partly drawn)	50%	·	·	·	·	2.5µM*	8.9µM*	-19%
OC1CCN(c2c3c(nc4cc(-c5ccc(F)cc5)nn24)CCC3)CC1	-13%	?	2	?	-6	?	5µM*	37%
COCCN(C(=O)COC(=O)c1cc2c(s1)CCC2)c1c(N)n(Cc2ccccc2)c(=O)[nH]c1=O	-16%	?	·	?	·	?	-26%	28%
Cc1ccc(NC(=O)C2(C)CCN2C(=O)CC(c2ccccc2)c2ccccc2)cc1 (stereo not drawn)	0%	·	·	·	·	·	·	·
SMILES	AMA1 RON2 block	Pf growth 96h	Cycloheximide cs	Pf growth 48h	Shiga toxin inh	HCV inh	HCV confirm	HCV host tox
O=C(Cn1c2ccccc2c(=O)c2ccccc21)N/N=C/c1ccc(N2CCCC2)c([N+](=O)[O-])c1	5%	42%	3	25%	9	?	·	·
CCNc1c(NS(=O)(=O)c2ccc(OC)cc2)c(=O)oc2ccccc12	1%	?	8	-33%	31	-8%	·	·
CCc1ccc(OCC(O)CN2CCC(CN3C(=O)c4cccc5cccc(c45)C3=O)CC2)cc1 (stereo not drawn)	0%	?	-4	-9%	-8	6.3µM*	7µM*	14µM*
CCN(CC)CCNC(=S)Nc1ccc2nc(N3CCCC3)cc(C)c2c1	-10%	-6%	-7	?	6	2µM*	7µM*	-23%
Clc1ccc2c(c1)C(OC1CN3CCC1CC3)c1ccccc1CS2 (stereo not drawn)	-10%	?	-9	?	-18	10µM*	16µM*	?
Nc1nc(Cl)nc2ncn(Cc3ccccc3)c12	16%	0%	-3	0%	-30	21%	·	·
CN(C)CCNc1oc(COc2cccc(Cl)c2)nc1C#N	-3%	-8%	-2	-1%	7	5%	·	·
O=C(COc1ccc(/C=N/NC(=O)c2cc3ccccc3o2)cc1Cl)Nc1ccccc1	3%	7.4µM*	47*	10µM*	62*	5.6µM*	7µM*	7µM*
COc1ccccc1Nc1nc2nonc2nc1N1CCCCC1C (stereo not drawn)	-8%	?	-4	3%	1	?	?	37%
Cc1cc(C)c[n+](CC(=O)c2ccccc2)c1	-3%	?	0	3%	13	21%	·	·
CCn1c(C)nc2cc(C(=O)NNC(=S)Nc3ccc(C)cc3)ccc21	134%	-21%	12	-11%	25	11%	·	·
CCCOc1ccc(/C=N/Nc2cccc([N+](=O)[O-])c2)c(O)c1	15%	?	82*	?	81*	?	28µM*	-30%
